# Test results published in PubChem BioAssay.
# Values joined by “and” are separate entries in the source; they are usually repeats but may differ in a detail not shown here. Equal entries are not always repeated. Inconclusive results are not listed. Active and inactive are the calls of the source.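 The calls were made as follows, unless noted: active = GFP response below 50% of the DMSO control; inconclusive = fewer than 70 events counted for a yeast strain; inactive = the rest.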
# Columns and labels:
# [1] = yeast TOR pathway RPL19A-GFP modulators, primary screen, cell-based, S. cerevisiae, multiplex flow cytometry (AID 1862; in the data active = percent of DMSO control GFP below about 86%;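 also: lower values mimic rapamycin by blocking the RPL19A rise seen in DMSO cells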); settings: S. cerevisiae RPL19A-GFP strain, flow cytometry fluorescence, 3 h; at 10 µM; stronger effect = lower value
# [2] = modulators of MEP2-GFP levels in yeast, primary screen, S. cerevisiae, multiplex flow cytometry (AID 1867;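 active = GFP response, as percent of the DMSO control, above the screen-wide mean plus 3 SD, about 139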;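 also: median GFP channel fluorescence of barcode-gated MEP2-GFP cells measured by flow cytometry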); settings: S. cerevisiae MEP2-GFP strain, 3 h, at 10 µM, stronger effect = higher value, 100% means same as DMSO wells
# [3] = modulators of CIT2-GFP expression in yeast, primary screen, S. cerevisiae, GFP fusion, multiplex flow cytometry (AID 1870;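 active = percent response above a set limit, the screen-wide mean plus 3 SD, cut at about 130% in these data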;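 also: barcoded CIT2-GFP strain pooled with four other GFP strains with rapamycin as positive control; median GFP fluorescence per well over plate mean of DMSO wells so 100% = DMSO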); settings: 3 h, at 10 µM, stronger effect = higher value
# [4] = modulators of LAP4-GFP expression in yeast, primary screen, S. cerevisiae, multiplex flow cytometry (AID 1873;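 active = GFP signal, as percent of the solvent control, above the screen mean plus 3 SD, about 149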); settings: 3 h, at 10 µM, stronger effect = higher value
# [5] = modulators of AGP1-GFP expression in yeast TOR pathway, primary screen, cell-based, multiplex flow cytometry, S. cerevisiae (AID 1887;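 active = GFP signal above the screen-wide mean plus 3 SD, that is over about 124.5% of the solvent control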;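 also: AGP1-GFP fusion strain of S. cerevisiae within a five-strain barcoded multiplex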); settings: 3 h, at 10 µM, stronger effect = higher value
# [6] = RPL19A-GFP modulators, yeast TOR pathway, confirmation, cell-based, S. cerevisiae, flow cytometry, cherry picks, mother/daughter gates (AID 2270); settings: S. cerevisiae RPL19A-GFP strain, 3 h, at 10 µM, stronger effect = lower value, 100 = same GFP as DMSO wells
# [7] = LAP4-GFP expression modulators in yeast, confirmation, cell-based, cherry picks, flow cytometry, mother/daughter gates (AID 2271;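 active = GFP response above 150% of the DMSO control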;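 also: ratio of sample to DMSO plate mean so 100% equals DMSO level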); settings: S. cerevisiae LAP4-GFP strain, 3 h, at 10 µM, stronger effect = higher value, 100 means same as DMSO control
# [8] = modulators of MEP2-GFP levels in yeast, confirmation, S. cerevisiae, flow cytometry GFP, cherry picks (AID 2272;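 active = GFP response above 150% of the DMSO control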;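 also: ratio of well signal to plate DMSO mean so 100% equals DMSO level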); settings: S. cerevisiae MEP2-GFP strain, 3 h, at 10 µM, stronger effect = higher value
# [9] = modulators of CIT2-GFP expression in yeast, confirmation, S. cerevisiae, GFP fusion, cherry picks, mother/daughter gates (AID 2274;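 active = GFP response above 150% of the DMSO level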); settings: S. cerevisiae CIT2-GFP strain, flow cytometry, 3 h, at 10 µM, stronger effect = higher value
# [10] = inhibitors of CD8+ T cell-vesicle binding, pilot screen, LFA-1/ICAM-1 modulator project, MLPCN validation set, flow cytometry (AID 2523;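 active = response below a set limit, under 55% cells CD8-positive and vesicle-bound, and CD8 cells' 90th-percentile brightness under 279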;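 as to vesicle binding response: mean PE anti-B7-1 fluorescence of CD8+ cells relative to row control; 100% = QL9-loaded vesicles with DMSO vehicle in the same plate row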); settings: 2C mouse CD8+ T cells, at 7 µM, stronger effect = lower value; double positive events: measured here: CD8+/vesicle+ event percentage
# [11] = target: Integrin beta-1 (Homo sapiens) + Integrin alpha-4 (Homo sapiens) (UniProt P13612+P05556); assay: inhibition of HUTS-21 binding to VLA-4, pilot screen, VLA-4 allosteric modulator project, U937 cells, HUTS-21 mAb, flow cytometry, validation set (AID 2674;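 active = inhibition above 50%, about 3 SD of the validation set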;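 also: antibody binding induced by the VLA-4 ligand LDV present at three times its Kd; 0% = LDV ligand with antibody and no compound and 100% = antibody without LDV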); settings: HUTS-21 LIBS mAb binding, at 6.7 µM, stronger effect = higher value, binding induced by LDV ligand
# [12] = superoxide lowering in aged yeast cells, pilot screen, validation compound set (AID 2706;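 active = superoxide response below 65% of plate, a cut near 3 SD across the whole screen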;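 also: yeast exposed to compound for one week at 30 degrees C before staining; 100% = mean of all compound wells on the same plate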); settings: S. cerevisiae aging, superoxide DHE fluorescence; at 10 µM; stronger effect = lower value
# [13] = target: Beta-adrenergic receptor kinase 1 (Homo sapiens) (UniProt P25098); assay: GRK2 binders displacing RNA aptamer, biochemical, validation, human GRK2, bead flow cytometry (AID 488806;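 active = aptamer binding inhibition above 30%, about 3 SD of noise from non-fluorescent compounds; inactive = inhibition at or below 30%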); settings: bead-bound GRK2, FAM-aptamer displacement, at 10 µM, stronger effect = higher value
# [14] = target: AP-2 complex subunit beta (Homo sapiens) (UniProt P63010); assay: inhibitors of arrestin peptide binding to AP2, pilot screen, biochemical, validation set, GST-AP2 beads, flow cytometry (AID 504541;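 active = inhibition above 54%, about 3 SD of non-fluorescent compounds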;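 also: AP2 carries R879A mutation and is captured from E. coli lysate; bead-bound FITC arrestin peptide fluorescence measuring arrestin peptide binding to AP2; 0% = DMSO wells and 100% = excess unlabeled arrestin peptide control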); settings: FITC arrestin peptide, at 10 µM, stronger effect = higher value, AP2 beta2 appendage fragment, R879A mutant
# [15] = yeast V-ATPase proton transport modulators, S. cerevisiae, pHLuorin, HTS validation (AID 504600; in the data active = response above about 15%;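 also: plate controls were DMSO for no effect and reference compound for full effect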); settings: S. cerevisiae pHLuorin cytosolic pH, at 10 µM, stronger effect = higher value
# [16] = tested on: anti-desmoglein-3 scFv antibody binding to human DSG3; assay: inhibitors of anti-DSG3 scFv binding to DSG3, pilot screen, biochemical, validation compound set, bead-based, flow cytometry (AID 588368;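 active = binding below the plate cutoff, the plate median minus 3 SD, with a reading above zero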;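 also: signal is the median channel fluorescence of bead-bound GFP antibody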); settings: Protein G beads, DSG3-Fc, scFv-GFP binding, at 10 µM, stronger effect = lower value
# [17] = inhibitors of fungal efflux pumps CDR1, CDR2, MDR1, pilot screen, validation compound set, multiplex, phenotypic (AID 588506;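 active = efflux inhibition above 0.42, the validation set average plus 4 SD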;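 also: Nile Red retained in cells so higher fluorescence means more efflux inhibition; 0 = negative control wells and 1 = enniatin B 25 µM full block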); settings: S. cerevisiae pump-expressing triplex, Nile Red efflux flow cytometry; at 10 µM; stronger effect = higher value; the pumps come from Candida albicans
# [18] = target: ATP-binding cassette sub-family B member 6 (Homo sapiens) (UniProt Q9NP58); assay: ABCB6 transporter inhibitors, pilot screen, K562-ABCB6 cells, flow cytometry, validation set (AID 588550;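 active = inhibition above the screen-wide mean plus 3 SD, about 51%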;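 also: 0% = DMSO wells and 100% = benzethonium chloride 70 µM positive control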); settings: K562-ABCB6 porphyrin accumulation, 1 h, at 10 µM, stronger effect = higher value
# [19] = promoters of myeloid differentiation in arrested cells, primary screen, cell-based, GFP/MAC1 double positive, flow cytometry, validation set (AID 588685;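 active = differentiation response of at least 50%, scaled between solvent and reference control, from cells with both markers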;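 also: compound exposure lasts four days before antibody staining and flow analysis; 0% = DMSO wells and 100% = 5 µM fulvestrant positive control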); settings: ER-HoxA9 marrow cells, stronger effect = higher value, normalized: vehicle 0, fulvestrant 100
# [20] = target: Beta-2 adrenergic receptor (Homo sapiens) (UniProt P07550); assay: beta2AR agonists driving receptor internalization, pilot screen, cell-based, FAP fluorogen, flow cytometry, validation set (AID 504459;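 active = percent response above 42, roughly 3 SD of non-fluorescent test compounds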;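 also: agonist-driven loss of surface beta2AR via internalization measured by FAP dye flow cytometry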); settings: Am2.2-beta2AR cells, FAP surface receptor flow cytometry; at 10 µM; stronger effect = higher value
# [21] = measured here: daughter cell gate
# [22] = measured here: mother cell gate
# [23] = measured here: daughter cell gate response
# [24] = measured here: mother cell gate response
# Sequence of Beta-adrenergic receptor kinase 1 (Homo sapiens) (P25098 whole entry, looked up): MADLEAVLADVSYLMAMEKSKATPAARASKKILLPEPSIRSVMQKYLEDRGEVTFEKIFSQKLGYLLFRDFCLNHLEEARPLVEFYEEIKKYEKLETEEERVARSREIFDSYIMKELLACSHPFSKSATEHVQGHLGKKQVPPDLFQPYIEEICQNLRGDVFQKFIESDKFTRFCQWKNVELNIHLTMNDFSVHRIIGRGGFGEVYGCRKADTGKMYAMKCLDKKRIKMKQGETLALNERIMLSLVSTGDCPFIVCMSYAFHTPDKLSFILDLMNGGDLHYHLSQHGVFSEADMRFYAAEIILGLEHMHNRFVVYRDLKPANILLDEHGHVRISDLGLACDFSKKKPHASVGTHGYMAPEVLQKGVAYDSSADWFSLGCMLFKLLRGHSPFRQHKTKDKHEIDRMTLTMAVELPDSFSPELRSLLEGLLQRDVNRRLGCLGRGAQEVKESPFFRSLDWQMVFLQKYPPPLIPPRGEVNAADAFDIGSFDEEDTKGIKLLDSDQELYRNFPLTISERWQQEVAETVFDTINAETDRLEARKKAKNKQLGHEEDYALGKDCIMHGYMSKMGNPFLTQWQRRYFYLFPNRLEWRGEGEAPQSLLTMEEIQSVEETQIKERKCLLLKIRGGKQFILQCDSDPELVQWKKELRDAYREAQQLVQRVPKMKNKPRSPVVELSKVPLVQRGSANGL
# Sequence of Integrin beta-1 (Homo sapiens) + Integrin alpha-4 (Homo sapiens) (P05556 whole entry, looked up): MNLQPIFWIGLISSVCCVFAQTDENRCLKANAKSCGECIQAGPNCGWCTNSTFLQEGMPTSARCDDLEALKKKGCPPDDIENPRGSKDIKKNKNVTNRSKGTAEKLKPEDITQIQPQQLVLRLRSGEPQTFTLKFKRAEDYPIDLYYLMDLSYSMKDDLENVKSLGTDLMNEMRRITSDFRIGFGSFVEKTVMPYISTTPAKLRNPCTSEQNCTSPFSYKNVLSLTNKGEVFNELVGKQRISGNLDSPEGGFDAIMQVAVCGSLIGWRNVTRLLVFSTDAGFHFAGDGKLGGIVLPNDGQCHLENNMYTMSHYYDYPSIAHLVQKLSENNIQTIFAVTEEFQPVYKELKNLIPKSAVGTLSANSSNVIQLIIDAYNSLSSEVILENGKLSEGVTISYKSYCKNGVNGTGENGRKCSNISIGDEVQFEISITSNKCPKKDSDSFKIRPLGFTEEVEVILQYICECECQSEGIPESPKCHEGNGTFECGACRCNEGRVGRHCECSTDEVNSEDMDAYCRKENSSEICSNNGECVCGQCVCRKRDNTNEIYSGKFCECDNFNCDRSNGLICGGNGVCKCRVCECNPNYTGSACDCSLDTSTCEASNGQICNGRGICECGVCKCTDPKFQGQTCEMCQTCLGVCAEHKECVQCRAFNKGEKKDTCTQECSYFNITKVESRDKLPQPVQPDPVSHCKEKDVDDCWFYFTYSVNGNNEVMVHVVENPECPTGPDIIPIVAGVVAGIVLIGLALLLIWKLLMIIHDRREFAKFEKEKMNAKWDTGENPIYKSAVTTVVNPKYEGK
# Sequence of Integrin beta-1 (Homo sapiens) + Integrin alpha-4 (Homo sapiens) (P13612 whole entry, looked up): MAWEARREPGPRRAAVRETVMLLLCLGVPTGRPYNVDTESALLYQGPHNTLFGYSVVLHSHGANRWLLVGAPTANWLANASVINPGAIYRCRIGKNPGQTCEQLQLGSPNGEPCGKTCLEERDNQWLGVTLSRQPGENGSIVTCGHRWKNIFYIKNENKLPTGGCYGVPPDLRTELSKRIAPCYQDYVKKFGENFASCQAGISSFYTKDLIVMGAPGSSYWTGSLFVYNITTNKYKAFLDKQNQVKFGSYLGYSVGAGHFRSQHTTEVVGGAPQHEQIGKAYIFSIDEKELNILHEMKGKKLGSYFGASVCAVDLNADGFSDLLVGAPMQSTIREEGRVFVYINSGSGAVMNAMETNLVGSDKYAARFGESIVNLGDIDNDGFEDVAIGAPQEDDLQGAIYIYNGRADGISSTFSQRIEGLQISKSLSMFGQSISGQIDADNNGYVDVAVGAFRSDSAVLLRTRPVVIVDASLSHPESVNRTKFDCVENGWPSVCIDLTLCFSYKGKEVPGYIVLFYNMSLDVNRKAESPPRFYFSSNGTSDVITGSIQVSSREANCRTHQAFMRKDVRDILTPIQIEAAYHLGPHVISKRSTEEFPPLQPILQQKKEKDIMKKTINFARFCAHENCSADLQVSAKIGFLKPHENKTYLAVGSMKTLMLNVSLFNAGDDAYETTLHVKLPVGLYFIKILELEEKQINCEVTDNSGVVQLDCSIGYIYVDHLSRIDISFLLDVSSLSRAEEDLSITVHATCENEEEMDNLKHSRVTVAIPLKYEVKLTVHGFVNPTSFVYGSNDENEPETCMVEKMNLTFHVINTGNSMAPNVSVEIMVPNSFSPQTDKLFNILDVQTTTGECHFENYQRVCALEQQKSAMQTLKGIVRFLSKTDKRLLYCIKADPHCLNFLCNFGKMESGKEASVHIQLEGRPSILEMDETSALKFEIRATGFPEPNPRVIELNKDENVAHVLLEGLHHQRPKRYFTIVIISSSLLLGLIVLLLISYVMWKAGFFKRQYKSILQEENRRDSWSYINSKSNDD
# Sequence of AP-2 complex subunit beta (Homo sapiens) (P63010 whole entry, looked up, the tested form may be a part, one chain of several): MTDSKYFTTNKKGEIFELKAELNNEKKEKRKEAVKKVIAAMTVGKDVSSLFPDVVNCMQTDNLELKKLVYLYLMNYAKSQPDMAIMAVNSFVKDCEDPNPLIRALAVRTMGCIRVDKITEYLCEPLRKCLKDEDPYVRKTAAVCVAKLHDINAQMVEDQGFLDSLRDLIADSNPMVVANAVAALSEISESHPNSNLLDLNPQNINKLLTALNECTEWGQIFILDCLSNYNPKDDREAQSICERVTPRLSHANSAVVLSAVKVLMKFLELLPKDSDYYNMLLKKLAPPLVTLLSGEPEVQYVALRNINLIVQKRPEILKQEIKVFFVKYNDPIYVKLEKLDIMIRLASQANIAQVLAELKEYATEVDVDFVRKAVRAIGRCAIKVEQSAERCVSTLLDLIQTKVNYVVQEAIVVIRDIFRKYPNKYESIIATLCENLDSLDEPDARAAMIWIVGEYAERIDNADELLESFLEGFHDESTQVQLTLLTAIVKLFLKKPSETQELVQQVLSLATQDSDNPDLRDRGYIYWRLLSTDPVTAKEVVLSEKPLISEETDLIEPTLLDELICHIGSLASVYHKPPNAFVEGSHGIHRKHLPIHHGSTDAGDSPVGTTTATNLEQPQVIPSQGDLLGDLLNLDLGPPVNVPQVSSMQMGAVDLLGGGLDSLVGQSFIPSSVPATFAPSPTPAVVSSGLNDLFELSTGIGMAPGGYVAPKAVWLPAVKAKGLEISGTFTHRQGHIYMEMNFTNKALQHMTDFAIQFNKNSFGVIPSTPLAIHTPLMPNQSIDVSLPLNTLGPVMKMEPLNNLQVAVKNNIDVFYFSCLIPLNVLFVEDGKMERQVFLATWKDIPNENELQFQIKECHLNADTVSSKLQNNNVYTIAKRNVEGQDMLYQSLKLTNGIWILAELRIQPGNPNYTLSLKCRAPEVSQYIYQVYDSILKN
# Sequence of ATP-binding cassette sub-family B member 6 (Homo sapiens) (Q9NP58 whole entry, looked up): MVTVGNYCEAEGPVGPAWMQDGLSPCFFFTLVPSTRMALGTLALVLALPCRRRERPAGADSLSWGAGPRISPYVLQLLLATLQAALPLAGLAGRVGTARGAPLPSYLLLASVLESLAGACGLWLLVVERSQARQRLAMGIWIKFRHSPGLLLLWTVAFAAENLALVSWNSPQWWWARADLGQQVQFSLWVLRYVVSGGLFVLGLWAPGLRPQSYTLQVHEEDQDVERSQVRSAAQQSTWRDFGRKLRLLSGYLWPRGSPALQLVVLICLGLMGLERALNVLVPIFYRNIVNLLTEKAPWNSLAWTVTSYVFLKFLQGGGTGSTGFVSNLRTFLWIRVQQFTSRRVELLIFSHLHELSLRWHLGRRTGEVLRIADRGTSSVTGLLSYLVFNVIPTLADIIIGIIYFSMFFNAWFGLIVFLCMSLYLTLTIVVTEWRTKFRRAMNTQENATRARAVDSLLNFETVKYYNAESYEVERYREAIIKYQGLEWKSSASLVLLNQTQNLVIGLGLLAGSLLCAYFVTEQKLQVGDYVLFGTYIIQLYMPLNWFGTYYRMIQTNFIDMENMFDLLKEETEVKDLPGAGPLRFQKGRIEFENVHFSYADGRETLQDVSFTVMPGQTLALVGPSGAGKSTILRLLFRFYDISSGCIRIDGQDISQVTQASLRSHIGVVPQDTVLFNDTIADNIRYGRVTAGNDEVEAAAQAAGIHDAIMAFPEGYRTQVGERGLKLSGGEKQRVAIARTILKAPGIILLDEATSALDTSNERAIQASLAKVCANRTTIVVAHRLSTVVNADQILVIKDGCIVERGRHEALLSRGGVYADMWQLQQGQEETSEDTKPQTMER
# Sequence of Beta-2 adrenergic receptor (Homo sapiens) (P07550 whole entry, looked up): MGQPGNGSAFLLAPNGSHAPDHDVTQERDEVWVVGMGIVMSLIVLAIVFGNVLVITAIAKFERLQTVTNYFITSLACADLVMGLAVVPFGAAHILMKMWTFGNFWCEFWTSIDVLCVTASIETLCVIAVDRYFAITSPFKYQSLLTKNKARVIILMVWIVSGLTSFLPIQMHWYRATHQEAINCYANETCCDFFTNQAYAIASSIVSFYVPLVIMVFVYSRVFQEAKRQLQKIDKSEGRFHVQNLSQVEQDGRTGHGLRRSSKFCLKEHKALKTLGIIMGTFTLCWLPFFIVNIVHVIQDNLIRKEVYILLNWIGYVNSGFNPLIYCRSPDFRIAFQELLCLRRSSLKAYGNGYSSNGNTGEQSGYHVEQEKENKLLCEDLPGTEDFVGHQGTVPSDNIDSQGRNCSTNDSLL
smiles,measurement,setting,value
Nc1[nH]c(=O)ncc1F,percent of DMSO control GFP,[1],84.2% (active)
same,GFP response vs DMSO,[2],107% (inactive)
same,percent response of DMSO control,[3],87.1% (inactive)
same,GFP response vs DMSO,[4],113% (inactive)
same,"GFP response, % of DMSO",[5],80.8% (inactive)
same,GFP response vs DMSO,[6],74.7% (inactive)
same,GFP response vs DMSO,[6]; [21],70.4%
same,GFP response vs DMSO,[6]; [22],78.1%
same,GFP response relative to DMSO,[7],107% (inactive)
same,GFP response relative to DMSO,[7]; [23],95%
same,GFP response relative to DMSO,[7]; [24],111%
same,GFP response vs DMSO,[8],106% (inactive)
same,"GFP response, % of DMSO",[9],80.6% (inactive)
same,"GFP response, % of DMSO",[9]; [21],79.7%
same,"GFP response, % of DMSO",[9]; [22],81.6%
same,double positive events,[10],61.3%
same,vesicle binding response,[10],142% (inactive)
same,inhibition,[11],10% (inactive)
same,superoxide response (% of plate),[12],67.3% (inactive)
same,aptamer binding inhibition,[13],0% (inactive)
same,inhibition,[14],27% (inactive)
same,response,[15],-5.4% (inactive)
same,binding (% of control),[16],108% (inactive)
same,efflux inhibition (fraction of control),[17],0.33 (inactive)
same,inhibition,[18],1% (inactive)
same,differentiation response,[19],7.87% (inactive)
C[C@]12CCC(=O)C=C1CC[C@@H]1[C@@H]2[C@@H](O)C[C@@]2(C)[C@H]1CC[C@]2(O)C(=O)COC(=O)CCC(=O)O,percent of DMSO control GFP,[1],104% (inactive)
same,GFP response vs DMSO,[2],108% (inactive)
same,percent response of DMSO control,[3],110% (inactive)
same,GFP response vs DMSO,[4],119% (inactive)
same,"GFP response, % of DMSO",[5],108% (inactive)
same,GFP response vs DMSO,[6],98% (inactive) and 96.4% (inactive)
same,GFP response vs DMSO,[6]; [21],96.4% and 98.1%
same,GFP response vs DMSO,[6]; [22],101% and 94.9%
same,GFP response relative to DMSO,[7],97.4% (inactive) and 99.2% (inactive)
same,GFP response relative to DMSO,[7]; [23],103% and 97.6%
same,GFP response relative to DMSO,[7]; [24],91.1% and 100%
same,GFP response vs DMSO,[8],100% (inactive)
same,"GFP response, % of DMSO",[9],96.5% (inactive) and 98.3% (inactive)
same,"GFP response, % of DMSO",[9]; [21],94.8% and 99.1%
same,"GFP response, % of DMSO",[9]; [22],92.3% and 97.3%
same,double positive events,[10],43.7%
same,vesicle binding response,[10],165% (inactive)
same,inhibition,[11],-9.57% (inactive)
same,superoxide response (% of plate),[12],98.2% (inactive)
same,aptamer binding inhibition,[13],0% (inactive)
same,inhibition,[14],-8.58% (inactive)
same,response,[15],10.6% (inactive)
same,binding (% of control),[16],99.5% (inactive)
same,efflux inhibition (fraction of control),[17],-0.16 (inactive)
same,inhibition,[18],10% (inactive)
same,differentiation response,[19],-26% (inactive)
CC(=O)[C@@]1(O)CC[C@H]2[C@@H]3C[C@H](C)C4=CC(=O)CC[C@]4(C)[C@H]3CC[C@@]21C,percent of DMSO control GFP,[1],90.2% (inactive)
same,GFP response vs DMSO,[2],114% (inactive)
same,percent response of DMSO control,[3],96.6% (inactive)
same,GFP response vs DMSO,[4],78.1% (inactive)
same,"GFP response, % of DMSO",[5],96.6% (inactive)
same,GFP response vs DMSO,[6],94.8% (inactive)
same,GFP response vs DMSO,[6]; [21],96.1%
same,GFP response vs DMSO,[6]; [22],95.1%
same,GFP response relative to DMSO,[7],94.1% (inactive)
same,GFP response relative to DMSO,[7]; [23],92.8%
same,GFP response relative to DMSO,[7]; [24],92.9%
same,GFP response vs DMSO,[8],92% (inactive)
same,"GFP response, % of DMSO",[9],98.3% (inactive)
same,"GFP response, % of DMSO",[9]; [21],101%
same,"GFP response, % of DMSO",[9]; [22],96.1%
same,double positive events,[10],72%
same,vesicle binding response,[10],363% (inactive)
same,inhibition,[11],11.3% (inactive)
same,superoxide response (% of plate),[12],97% (inactive)
same,aptamer binding inhibition,[13],4% (inactive)
same,response,[20],4.79% (inactive)
same,inhibition,[14],-6.18% (inactive)
same,response,[15],1.54% (inactive)
same,binding (% of control),[16],102% (inactive)
same,efflux inhibition (fraction of control),[17],-0.46 (inactive)
same,inhibition,[18],13% (inactive)
same,differentiation response,[19],-9.01% (inactive)
C[C@]12CC[C@H]3[C@@H](CCC4=CC(=O)CC[C@@]43C)[C@@H]1CC[C@@H]2C(=O)CO,percent of DMSO control GFP,[1],93.7% (inactive)
same,GFP response vs DMSO,[2],119% (inactive)
same,percent response of DMSO control,[3],102% (inactive)
same,GFP response vs DMSO,[4],84.7% (inactive)
same,"GFP response, % of DMSO",[5],84.3% (inactive)
same,GFP response vs DMSO,[6],97.8% (inactive)
same,GFP response vs DMSO,[6]; [21],95.3%
same,GFP response vs DMSO,[6]; [22],98.4%
same,GFP response relative to DMSO,[7],107% (inactive)
same,GFP response relative to DMSO,[7]; [23],106%
same,GFP response relative to DMSO,[7]; [24],106%
same,GFP response vs DMSO,[8],93.5% (inactive)
same,"GFP response, % of DMSO",[9],91.3% (inactive)
same,"GFP response, % of DMSO",[9]; [21],89.9%
same,"GFP response, % of DMSO",[9]; [22],91.2%
same,double positive events,[10],56.7%
same,vesicle binding response,[10],201% (inactive)
same,inhibition,[11],-13.9% (inactive)
same,superoxide response (% of plate),[12],104% (inactive)
same,aptamer binding inhibition,[13],-4% (inactive)
same,response,[20],-2.3% (inactive)
same,inhibition,[14],11.7% (inactive)
same,response,[15],-4.52% (inactive)
same,binding (% of control),[16],111% (inactive)
same,efflux inhibition (fraction of control),[17],-0.02 (inactive)
same,inhibition,[18],7% (inactive)
same,differentiation response,[19],14.7% (inactive)
